Source: the supplement of paper PMC11732987, “Enantioselective OTUD7B fragment discovery through chemoproteomics screening and high-throughput optimisation” (Communications Chemistry, 2025)
Unmarked numbers belong to inactive results.

Assays:
Assay in all cases: log2 ratio of Biotin-Ahx-Ub-VS probe labelling (fragment/DMSO); higher = less target engagement (more negative = stronger competition), active = hit call of the paper (q ≤ 0.05, log2 ratio ≤ -1)
Details in all cases: compound concentration: 200 uM; treatment time: 3 h
[1] = target: USP9X (UniProt Q93008)
Summary of the method: (§1)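 HEK293T lysate (495 µg per sample, in Tris/CHAPS/IGEPAL buffer with protease inhibitors) was exposed in triplicate for 3 h to fragment at 200 µM or to vehicle, then to Biotin-Ahx-Ub-VS at 0.5 µM final for 1 h. Labelled DUBs were enriched on NeutrAvidin, digested with LysC and trypsin, and analysed by diaPASEF LC-MS/MS. Spectronaut label-free quantities were normalised to the global median, and values are average log2 ratios of fragment over vehicle from an unpaired t-test. Only proteins with ≥2 unique peptides were used.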

[2] = target: UniProt O00487
Chain of UniProt O00487 (O00487 whole entry): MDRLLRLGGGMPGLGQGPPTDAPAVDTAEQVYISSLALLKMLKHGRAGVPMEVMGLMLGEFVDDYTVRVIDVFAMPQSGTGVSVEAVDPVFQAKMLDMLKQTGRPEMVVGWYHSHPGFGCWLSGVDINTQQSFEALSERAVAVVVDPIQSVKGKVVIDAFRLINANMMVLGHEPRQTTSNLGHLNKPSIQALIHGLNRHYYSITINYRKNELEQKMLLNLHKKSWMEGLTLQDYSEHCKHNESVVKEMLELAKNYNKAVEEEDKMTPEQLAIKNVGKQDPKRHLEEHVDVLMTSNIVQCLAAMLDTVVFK
Summary of the method: as §1

[3] = target: UniProt O00507
Chain of UniProt O00507 (O00507 whole entry): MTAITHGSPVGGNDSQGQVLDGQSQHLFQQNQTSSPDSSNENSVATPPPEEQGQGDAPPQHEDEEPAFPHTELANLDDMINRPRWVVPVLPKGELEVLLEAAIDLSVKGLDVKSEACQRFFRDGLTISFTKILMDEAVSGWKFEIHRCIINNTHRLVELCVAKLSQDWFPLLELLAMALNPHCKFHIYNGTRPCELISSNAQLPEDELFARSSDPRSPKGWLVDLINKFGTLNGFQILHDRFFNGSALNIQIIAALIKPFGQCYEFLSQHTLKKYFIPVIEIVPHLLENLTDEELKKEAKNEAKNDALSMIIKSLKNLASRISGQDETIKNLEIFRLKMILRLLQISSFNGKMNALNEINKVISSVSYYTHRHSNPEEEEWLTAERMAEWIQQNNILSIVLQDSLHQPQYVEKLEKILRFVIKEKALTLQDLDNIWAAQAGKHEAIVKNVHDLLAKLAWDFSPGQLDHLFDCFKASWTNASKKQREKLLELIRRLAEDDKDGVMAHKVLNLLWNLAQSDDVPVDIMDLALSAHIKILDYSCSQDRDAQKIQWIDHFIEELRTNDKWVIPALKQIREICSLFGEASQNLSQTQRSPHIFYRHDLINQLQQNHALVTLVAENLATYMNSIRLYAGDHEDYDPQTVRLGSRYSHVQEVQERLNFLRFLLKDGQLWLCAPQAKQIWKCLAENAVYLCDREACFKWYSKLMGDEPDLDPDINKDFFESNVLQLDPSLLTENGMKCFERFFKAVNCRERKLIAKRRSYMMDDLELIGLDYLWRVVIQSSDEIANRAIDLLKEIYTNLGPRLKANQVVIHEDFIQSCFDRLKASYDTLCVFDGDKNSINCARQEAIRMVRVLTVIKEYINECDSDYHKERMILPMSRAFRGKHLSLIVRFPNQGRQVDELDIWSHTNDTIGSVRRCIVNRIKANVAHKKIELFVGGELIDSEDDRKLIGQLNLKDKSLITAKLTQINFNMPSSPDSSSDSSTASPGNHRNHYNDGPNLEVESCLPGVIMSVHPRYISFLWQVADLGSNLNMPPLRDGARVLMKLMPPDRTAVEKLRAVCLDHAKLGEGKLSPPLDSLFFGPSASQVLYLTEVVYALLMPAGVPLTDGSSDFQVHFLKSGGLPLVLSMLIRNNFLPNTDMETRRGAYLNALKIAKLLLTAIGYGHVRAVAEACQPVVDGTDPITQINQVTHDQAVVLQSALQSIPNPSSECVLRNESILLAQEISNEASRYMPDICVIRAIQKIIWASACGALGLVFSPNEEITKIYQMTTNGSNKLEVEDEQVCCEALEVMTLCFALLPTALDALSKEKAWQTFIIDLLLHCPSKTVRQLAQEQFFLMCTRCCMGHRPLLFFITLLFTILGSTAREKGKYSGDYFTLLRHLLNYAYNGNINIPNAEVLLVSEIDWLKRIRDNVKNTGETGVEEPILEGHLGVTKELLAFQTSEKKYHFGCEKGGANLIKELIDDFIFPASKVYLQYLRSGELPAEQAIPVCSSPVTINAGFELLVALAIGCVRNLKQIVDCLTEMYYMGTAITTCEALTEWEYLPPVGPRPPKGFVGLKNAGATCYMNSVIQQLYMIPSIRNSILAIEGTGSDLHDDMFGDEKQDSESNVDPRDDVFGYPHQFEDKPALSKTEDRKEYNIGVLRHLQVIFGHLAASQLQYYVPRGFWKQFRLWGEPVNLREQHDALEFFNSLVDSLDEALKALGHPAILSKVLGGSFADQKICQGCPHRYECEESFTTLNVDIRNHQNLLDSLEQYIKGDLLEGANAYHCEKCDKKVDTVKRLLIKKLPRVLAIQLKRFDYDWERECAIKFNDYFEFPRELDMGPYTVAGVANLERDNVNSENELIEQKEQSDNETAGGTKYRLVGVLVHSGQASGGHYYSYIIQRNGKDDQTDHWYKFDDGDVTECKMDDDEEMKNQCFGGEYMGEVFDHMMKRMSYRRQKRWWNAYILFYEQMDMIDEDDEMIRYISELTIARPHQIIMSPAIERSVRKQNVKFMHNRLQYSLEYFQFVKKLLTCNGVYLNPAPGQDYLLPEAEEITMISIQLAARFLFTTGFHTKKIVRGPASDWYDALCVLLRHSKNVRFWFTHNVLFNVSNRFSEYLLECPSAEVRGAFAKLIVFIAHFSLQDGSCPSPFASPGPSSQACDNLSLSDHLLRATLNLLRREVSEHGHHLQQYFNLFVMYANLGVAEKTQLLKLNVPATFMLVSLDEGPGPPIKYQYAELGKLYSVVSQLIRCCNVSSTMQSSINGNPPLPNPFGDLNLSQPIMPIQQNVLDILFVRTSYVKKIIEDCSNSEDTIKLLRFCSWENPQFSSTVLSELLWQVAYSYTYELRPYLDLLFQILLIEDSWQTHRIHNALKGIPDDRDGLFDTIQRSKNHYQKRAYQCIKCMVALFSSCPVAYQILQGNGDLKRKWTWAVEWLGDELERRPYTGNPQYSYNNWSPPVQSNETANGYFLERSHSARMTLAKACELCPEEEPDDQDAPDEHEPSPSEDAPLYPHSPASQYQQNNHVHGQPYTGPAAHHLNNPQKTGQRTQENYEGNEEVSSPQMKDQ
Summary of the method: as §1

[4] = target: UniProt P51784
Chain of UniProt P51784 (P51784 whole entry): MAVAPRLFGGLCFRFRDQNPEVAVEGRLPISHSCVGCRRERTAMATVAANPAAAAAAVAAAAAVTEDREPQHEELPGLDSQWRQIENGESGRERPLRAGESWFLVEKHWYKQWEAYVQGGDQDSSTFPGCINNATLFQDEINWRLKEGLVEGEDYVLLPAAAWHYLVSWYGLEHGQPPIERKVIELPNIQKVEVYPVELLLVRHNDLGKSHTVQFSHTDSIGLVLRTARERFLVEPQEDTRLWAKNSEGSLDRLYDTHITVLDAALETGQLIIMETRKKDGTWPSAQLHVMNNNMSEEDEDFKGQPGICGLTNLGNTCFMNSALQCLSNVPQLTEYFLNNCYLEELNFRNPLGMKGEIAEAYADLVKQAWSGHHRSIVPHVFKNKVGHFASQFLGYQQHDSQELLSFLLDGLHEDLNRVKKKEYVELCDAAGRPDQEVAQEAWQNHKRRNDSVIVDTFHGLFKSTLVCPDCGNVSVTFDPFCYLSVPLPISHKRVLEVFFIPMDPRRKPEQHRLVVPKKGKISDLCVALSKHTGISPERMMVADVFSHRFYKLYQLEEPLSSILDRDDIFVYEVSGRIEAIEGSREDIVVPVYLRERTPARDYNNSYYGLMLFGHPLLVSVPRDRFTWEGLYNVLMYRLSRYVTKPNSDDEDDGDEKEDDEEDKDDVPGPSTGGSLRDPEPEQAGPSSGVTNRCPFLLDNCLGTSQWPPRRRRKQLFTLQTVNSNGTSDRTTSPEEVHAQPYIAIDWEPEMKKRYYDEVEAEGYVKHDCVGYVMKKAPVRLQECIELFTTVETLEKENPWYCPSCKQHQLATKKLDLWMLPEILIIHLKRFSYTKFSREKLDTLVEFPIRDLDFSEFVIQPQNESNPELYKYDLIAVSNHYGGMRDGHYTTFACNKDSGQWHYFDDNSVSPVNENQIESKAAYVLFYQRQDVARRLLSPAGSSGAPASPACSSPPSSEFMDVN
Summary of the method: as §1

[5] = target: T1, UniProt Q5T2D3
T1 sequence (whole entry): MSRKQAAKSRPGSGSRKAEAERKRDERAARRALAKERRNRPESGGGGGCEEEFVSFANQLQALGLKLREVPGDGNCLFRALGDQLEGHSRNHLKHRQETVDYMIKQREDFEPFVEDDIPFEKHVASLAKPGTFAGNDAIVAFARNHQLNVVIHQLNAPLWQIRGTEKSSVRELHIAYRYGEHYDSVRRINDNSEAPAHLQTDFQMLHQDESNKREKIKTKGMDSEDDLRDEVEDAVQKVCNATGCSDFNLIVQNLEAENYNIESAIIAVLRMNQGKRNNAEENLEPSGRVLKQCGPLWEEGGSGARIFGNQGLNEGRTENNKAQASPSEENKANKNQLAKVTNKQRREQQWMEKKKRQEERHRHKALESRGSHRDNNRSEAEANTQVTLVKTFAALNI
Summary of the method: as §1

[6] = target: T2, UniProt Q8TE49
T2 sequence (whole entry): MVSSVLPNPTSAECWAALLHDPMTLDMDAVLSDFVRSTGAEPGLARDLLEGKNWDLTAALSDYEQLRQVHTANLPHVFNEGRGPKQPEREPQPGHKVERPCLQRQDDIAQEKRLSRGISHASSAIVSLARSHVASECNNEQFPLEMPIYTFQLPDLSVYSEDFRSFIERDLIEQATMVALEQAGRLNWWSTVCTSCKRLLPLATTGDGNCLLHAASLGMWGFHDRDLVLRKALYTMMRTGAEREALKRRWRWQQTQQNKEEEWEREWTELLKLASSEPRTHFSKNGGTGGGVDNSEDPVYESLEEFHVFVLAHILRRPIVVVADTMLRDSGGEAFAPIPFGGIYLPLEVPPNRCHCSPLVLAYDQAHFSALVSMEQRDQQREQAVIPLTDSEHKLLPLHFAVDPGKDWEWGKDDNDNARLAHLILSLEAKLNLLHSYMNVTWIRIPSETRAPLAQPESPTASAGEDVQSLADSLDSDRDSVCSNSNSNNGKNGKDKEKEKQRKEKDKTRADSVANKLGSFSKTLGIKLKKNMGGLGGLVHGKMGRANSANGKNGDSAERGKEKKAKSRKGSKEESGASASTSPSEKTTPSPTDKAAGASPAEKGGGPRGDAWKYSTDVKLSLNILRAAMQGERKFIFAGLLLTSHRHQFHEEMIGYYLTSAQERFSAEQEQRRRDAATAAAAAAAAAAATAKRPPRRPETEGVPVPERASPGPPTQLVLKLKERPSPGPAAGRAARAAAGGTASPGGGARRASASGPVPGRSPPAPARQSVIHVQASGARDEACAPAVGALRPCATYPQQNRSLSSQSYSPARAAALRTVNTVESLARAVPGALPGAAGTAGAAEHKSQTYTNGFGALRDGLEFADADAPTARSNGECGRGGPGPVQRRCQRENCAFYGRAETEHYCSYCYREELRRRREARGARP
Summary of the method: as §1

[7] = target: T3, UniProt Q9P2H5
T3 sequence (whole entry): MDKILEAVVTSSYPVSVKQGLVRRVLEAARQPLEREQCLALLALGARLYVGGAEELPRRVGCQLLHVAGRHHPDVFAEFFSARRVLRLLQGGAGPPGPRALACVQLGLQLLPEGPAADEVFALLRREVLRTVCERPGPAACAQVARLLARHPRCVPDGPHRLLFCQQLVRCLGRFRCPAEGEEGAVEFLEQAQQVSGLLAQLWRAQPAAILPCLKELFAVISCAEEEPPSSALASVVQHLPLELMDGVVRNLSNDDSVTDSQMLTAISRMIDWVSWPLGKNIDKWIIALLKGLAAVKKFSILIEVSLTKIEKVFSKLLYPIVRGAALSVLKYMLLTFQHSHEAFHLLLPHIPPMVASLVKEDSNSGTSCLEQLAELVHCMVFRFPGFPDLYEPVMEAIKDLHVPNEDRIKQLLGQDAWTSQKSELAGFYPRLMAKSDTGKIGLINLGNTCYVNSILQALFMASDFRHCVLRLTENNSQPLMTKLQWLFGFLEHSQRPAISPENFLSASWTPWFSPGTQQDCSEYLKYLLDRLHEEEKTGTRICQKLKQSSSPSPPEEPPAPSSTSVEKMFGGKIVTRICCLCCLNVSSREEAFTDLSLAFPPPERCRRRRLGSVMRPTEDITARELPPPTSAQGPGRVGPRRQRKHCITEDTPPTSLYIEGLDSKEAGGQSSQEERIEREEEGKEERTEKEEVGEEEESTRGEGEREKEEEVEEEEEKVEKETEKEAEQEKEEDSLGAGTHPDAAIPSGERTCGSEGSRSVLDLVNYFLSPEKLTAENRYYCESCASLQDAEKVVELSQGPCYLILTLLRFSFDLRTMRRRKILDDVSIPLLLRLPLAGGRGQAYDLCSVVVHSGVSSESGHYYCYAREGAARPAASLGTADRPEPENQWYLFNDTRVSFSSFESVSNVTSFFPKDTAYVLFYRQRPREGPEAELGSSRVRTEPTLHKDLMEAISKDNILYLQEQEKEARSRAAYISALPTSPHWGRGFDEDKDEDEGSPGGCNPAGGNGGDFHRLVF
Summary of the method: as §1

[8] = target: T4, UniProt Q9UGI0
T4 sequence (whole entry): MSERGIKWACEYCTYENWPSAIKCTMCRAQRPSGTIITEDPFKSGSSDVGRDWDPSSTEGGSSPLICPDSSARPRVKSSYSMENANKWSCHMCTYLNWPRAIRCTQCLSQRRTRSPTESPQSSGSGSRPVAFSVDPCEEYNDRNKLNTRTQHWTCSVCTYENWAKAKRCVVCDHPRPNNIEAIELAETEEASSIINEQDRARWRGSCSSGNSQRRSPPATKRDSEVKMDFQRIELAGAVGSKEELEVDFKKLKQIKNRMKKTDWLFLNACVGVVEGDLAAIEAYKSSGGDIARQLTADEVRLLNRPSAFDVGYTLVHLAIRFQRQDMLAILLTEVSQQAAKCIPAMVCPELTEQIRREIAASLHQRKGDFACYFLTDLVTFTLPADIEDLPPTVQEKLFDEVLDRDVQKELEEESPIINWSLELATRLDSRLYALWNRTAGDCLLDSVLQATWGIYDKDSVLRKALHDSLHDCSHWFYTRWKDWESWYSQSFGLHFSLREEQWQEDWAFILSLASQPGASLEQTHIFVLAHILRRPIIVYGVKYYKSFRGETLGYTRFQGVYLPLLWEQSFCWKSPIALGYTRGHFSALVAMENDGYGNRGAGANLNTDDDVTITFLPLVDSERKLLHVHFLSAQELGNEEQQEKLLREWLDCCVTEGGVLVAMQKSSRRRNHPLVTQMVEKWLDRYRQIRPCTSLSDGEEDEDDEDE
Summary of the method: as §1

[9] = target: T5, YOD1 (UniProt Q5VVQ6)
T5 sequence (whole entry): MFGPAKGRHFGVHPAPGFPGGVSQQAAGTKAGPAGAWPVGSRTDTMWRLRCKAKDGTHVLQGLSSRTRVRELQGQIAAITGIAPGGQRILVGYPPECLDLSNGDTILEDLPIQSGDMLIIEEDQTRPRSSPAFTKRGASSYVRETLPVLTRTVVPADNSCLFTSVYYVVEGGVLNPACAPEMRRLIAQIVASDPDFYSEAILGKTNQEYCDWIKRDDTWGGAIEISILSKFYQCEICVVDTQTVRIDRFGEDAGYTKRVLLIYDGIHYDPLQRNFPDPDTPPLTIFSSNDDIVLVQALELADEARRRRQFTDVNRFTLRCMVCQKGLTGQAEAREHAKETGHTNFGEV
Summary of the method: as §1

For `N#Cc1ccccc1N1CCN(C(=O)CCl)CC1`, the “log2 ratio of Biotin-Ahx-Ub-VS probe labelling” value (shortened to “log2 ratio”) [1] was -0.651, the “log2 ratio” value [2] was 0.0611 and the “log2 ratio” value [3] was -0.534. The “log2 ratio” value [4] was -0.515, the “log2 ratio” value [5] was -0.687 and the “log2 ratio” value [6] was -1.29 (active). The “log2 ratio” value [7] was -0.617, the “log2 ratio” value [8] was -2.22 (active) and the “log2 ratio” value [9] was -0.448.
